Measured values: PubChem BioAssay AID1619 (SRMLSC, 2009)
Among all 220,000 compounds or so, about 830 (0.38%) were called active.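 How the source made its calls: active means compound inhibiting the enzyme by more than half at any dose during confirmatory dose-response retesting; inconclusive means strong single-dose inhibitors picked by rank but not retested; inactive means the rest.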 Not all results are given here. Measured potencies and affinities stand elsewhere.

These compounds were tested against Leucine aminopeptidase (Plasmodium falciparum (isolate 3D7)) (UniProt Q8IL11) (assay: P. falciparum M17LAP inhibitors, primary screen, biochemical, fluorogenic H-Leu-NHMec substrate, 1536-well (AID 1619;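 further: plate controls were full reaction with DMSO carrier for no effect and no enzyme background for full effect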)). Settings: recombinant M17LAP, H-Leu-NHMec fluorogenic kinetic assay; at 30 µM; active compounds read high.
Chain of Leucine aminopeptidase (Plasmodium falciparum (isolate 3D7)) (Q8IL11 whole entry, looked up): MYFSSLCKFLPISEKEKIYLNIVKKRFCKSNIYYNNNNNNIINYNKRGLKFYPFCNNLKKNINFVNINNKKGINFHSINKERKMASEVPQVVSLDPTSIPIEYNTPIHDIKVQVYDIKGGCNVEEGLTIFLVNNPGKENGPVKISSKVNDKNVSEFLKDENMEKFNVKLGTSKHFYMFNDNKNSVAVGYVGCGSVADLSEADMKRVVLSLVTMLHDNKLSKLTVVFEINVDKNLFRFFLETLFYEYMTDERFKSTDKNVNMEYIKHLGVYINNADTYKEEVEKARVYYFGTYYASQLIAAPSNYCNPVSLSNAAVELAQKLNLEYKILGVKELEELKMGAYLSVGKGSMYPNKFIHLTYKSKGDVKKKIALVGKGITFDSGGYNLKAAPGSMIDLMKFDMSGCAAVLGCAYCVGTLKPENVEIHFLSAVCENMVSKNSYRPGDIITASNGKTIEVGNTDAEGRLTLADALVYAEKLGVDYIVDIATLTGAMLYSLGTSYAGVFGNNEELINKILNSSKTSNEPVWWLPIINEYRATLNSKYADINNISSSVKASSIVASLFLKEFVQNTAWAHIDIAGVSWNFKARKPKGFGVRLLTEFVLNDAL
For `COc1ccc(N=C2NC(=O)/C(=C/C=C/c3ccccc3)S2)cc1`, the inhibition was 3.51% (inactive). In the case of `CCc1ccc(C2CC(c3ccc(Cl)cc3)n3nc(N)nc3N2)cc1` (configuration not stated), the inhibition is reported as -1.74% (inactive). `CCC(CC)Nc1ccc(C(CC(N)=O)NC(=O)Cc2ccc(Br)cc2)cc1[N+](=O)[O-]` (configuration not stated) was tested, and the inhibition was -4.54% (inactive). `CN(C)c1ccnc2sc(C(=O)NCc3ccccc3)c(N)c12` was tested, and the inhibition was -4.21% (inactive). With `Cc1ccc(NC(=O)CCC(=O)OCC(=O)c2ccc(Oc3ccc([N+](=O)[O-])cc3)cc2)c(C)c1` the inhibition was 13.8% (inactive). In the case of `Cc1cccc(C)c1NC(=O)CSc1nnc(NC(=O)c2ccccc2C(=O)O)s1`, the inhibition is reported as 19.1% (inactive). `CC(C)c1nnc(NC(=O)CSc2nnc(NC(=O)c3c(F)cccc3F)s2)s1` was tested, and the inhibition was 2.85% (inactive). `O=C(CSc1nnc(NC(=O)c2ccco2)s1)Nc1ccc(F)cc1` was tested, and the inhibition was -1.02% (inactive). For `COc1ccc(NC(=O)CSc2nnc(NC(=O)c3ccco3)s2)cc1`, the inhibition was 22.5% (inactive). With `C=CCn1cnc2sc(C(=O)Nc3ccccc3OC)c(C)c2c1=O` the inhibition was 7.04% (inactive). `Clc1ccc(-c2cc(COc3ccc4ccccc4c3)no2)cc1` was tested, and the inhibition was -2.54% (inactive). For `COc1ccc(C(=O)CSc2nc(N)nc(SC)c2C#N)cc1`, the inhibition was -5.8% (inactive). For `CN1C(=O)/C(=C/c2ccco2)SC1=Nc1ccc(N2CCOCC2)cc1`, the inhibition was -4.86% (inactive). In the case of `CCN1C(=O)/C(=C\c2ccc(-c3ccc([N+](=O)[O-])cc3OC)o2)SC1=Nc1cccc(C(=O)O)c1`, the inhibition is reported as 28.7% (inactive). In the case of `CCOC(=O)c1sc(-c2ccccn2)nc1C`, the inhibition is reported as 10.5% (inactive). In the case of `C/C(O)=C(\C#N)c1nc2ccccc2[nH]1`, the inhibition is reported as 1.5% (inactive). With `CCN(CC)S(=O)(=O)c1ccc(Cl)c(NC(=O)CCCCl)c1` the inhibition was 8.77% (inactive). In the case of `NC(=O)C1CCN(C(=O)c2ccc(CS(=O)(=O)c3c(Cl)cccc3Cl)o2)CC1`, the inhibition is reported as 1.58% (inactive). For `CCCCn1c(N)c(Br)c(=O)[nH]c1=O`, the inhibition was 10% (inactive). With `CCOc1cccc(/C=N/NC(=O)CC2C(=O)NN=C2C)c1O` (configuration not stated) the inhibition was 3.72% (inactive). With `COc1cc(OC)c(OC)cc1/C=N/NC(=O)CC1C(=O)NN=C1C` (configuration not stated) the inhibition was 53.3% (inactive). `COc1cc(/C=N/NC(=O)CC2C(=O)NN=C2C)ccc1O` (configuration not stated) was tested, and the inhibition was 10.4% (inactive). `COc1ccc(OC)c(/C=N/NC(=O)CC2C(=O)NN=C2C)c1` (configuration not stated) was tested, and the inhibition was -164% (inactive). In the case of `CCCn1c(C2CC(=O)N(c3ccc(C)cc3)C2)nc2ccccc21` (configuration not stated), the inhibition is reported as 4.53% (inactive). `O=C(Nc1cccc(F)c1)/C(=C\c1cccnc1)NC(=O)c1cccs1` was tested, and the inhibition was 7.11% (inactive). With `CC1=C(C#N)C(=O)NC(=O)/C1=C/c1ccc(-c2ccc(S(N)(=O)=O)cc2)o1` the inhibition was 35.6% (inactive). In the case of `CC1=C(C#N)C(=O)NC(=O)/C1=C\c1ccc(-c2cc(C)c(C)cc2[N+](=O)[O-])o1`, the inhibition is reported as 24.2% (inactive). `CC(=O)c1c(O)cc(=O)n(-c2ccccc2)c1-c1ccc(C)cc1` was tested, and the inhibition was 0.53% (inactive). For `CC(=O)c1c(O)cc(=O)n(-c2ccccc2)c1-c1ccc(Cl)cc1`, the inhibition was -10.1% (inactive). In the case of `Cc1cccc(Nc2nnc(SCC(=O)c3ccc(Br)s3)s2)c1C`, the inhibition is reported as 23% (inactive). For `CN(C(=O)CSc1nnc(-c2ccc(Cl)cc2)n1CC1CCCO1)C1CCS(=O)(=O)C1` (configuration not stated), the inhibition was -0.82% (inactive). In the case of `Nc1nc2nc(-c3ccc(OCc4ccccc4)cc3)cc(C(F)(F)F)n2n1`, the inhibition is reported as -1.91% (inactive). With `COc1ccc(CNc2ncccn2)cc1OC` the inhibition was -2.62% (inactive). In the case of `COc1cc(C)nc2nc(SCc3ccccc3)nn12`, the inhibition is reported as -4.54% (inactive). In the case of `Cc1cc(C)n2nc(SCc3ccccc3)nc2n1`, the inhibition is reported as -5.69% (inactive). With `Cc1nc2nc(COc3ccccc3)nn2c(C)c1Cl` the inhibition was -4.07% (inactive). With `COc1ccc(CNc2nc3nc(C)cc(C)n3n2)cc1OC` the inhibition was 4.62% (inactive). In the case of `CSc1nc2nc(C)cc(-c3ccccc3)n2n1`, the inhibition is reported as -6.85% (inactive). With `CSc1nc2nc(-c3ccccc3)cc(C(F)(F)F)n2n1` the inhibition was -8.74% (inactive). For `COC(=O)c1c(NC(=O)Cn2cnc([N+](=O)[O-])n2)sc2c1CCC(C)C2` (configuration not stated), the inhibition was 1.07% (inactive). For `O=C(NC1CCN(Cc2ccccc2)CC1)C1CCN(c2nnc(-n3cccc3)s2)CC1`, the inhibition was -1.52% (inactive). `Nc1cc(C(F)(F)F)ccc1Nc1ccccc1` was tested, and the inhibition was -4.7% (inactive). With `CCCCOC(=O)Nc1ccccc1C(=O)N1CCCC1` the inhibition was 10.4% (inactive). `CCOC(=O)C(C(=O)NCC1CCCO1)C1CCCCC1` (configuration not stated) was tested, and the inhibition was 5.23% (inactive). `CCOC(=O)C1(O)CSc2nc3sc(C(=O)O)c(C)c3c(=O)n21` (configuration not stated) was tested, and the inhibition was -2.76% (inactive). `COc1ccc(-c2noc(CN(C)Cc3ccc(C)o3)n2)cc1` was tested, and the inhibition was 1.39% (inactive). `COc1cc([N+](=O)[O-])ccc1NC(=O)CN1CCN(C(=O)c2ccco2)CC1` was tested, and the inhibition was 17.7% (inactive). For `COc1cc2c(C(=O)N3CCN(c4cccc(Cl)c4)CC3)cn(CC(C)C)c(=O)c2cc1OC`, the inhibition was -4.76% (inactive). `CC1(C)Cc2c(c(N3CCOCC3)nc3sc4c(N5CCOCC5)nnnc4c23)CS1` was tested, and the inhibition was -1.05% (inactive). With `CCc1ccc(NC2=NCC(=O)N2c2ccc3c(c2)OCCO3)cc1` the inhibition was -5.16% (inactive). `CCOC(=O)C1(CC2CC2)CCN(Cc2cn[nH]c2-c2cccc(F)c2)CC1` was tested, and the inhibition was -3.31% (inactive). `Cc1ccc(NC(=O)c2ccccc2OCC(=O)c2ccccc2)cc1` was tested, and the inhibition was 3.34% (inactive). In the case of `CC(/C=N/NC(=O)Cc1cccn1C)=C\c1ccccc1`, the inhibition is reported as 32.7% (inactive). With `O=C(Cc1cc(=O)[nH][nH]1)N/N=C/c1c(Cl)cccc1Cl` the inhibition was 47.6% (inactive). In the case of `O=C(Cc1ccc(Cl)cc1)N/N=C/c1c(Cl)cccc1Cl`, the inhibition is reported as -10.8% (inactive). `O=C(Cc1cccs1)N/N=C/C(Cl)=C/c1ccccc1` was tested, and the inhibition was -2.46% (inactive). In the case of `CC(/C=N/NC(=O)Cc1cccs1)=C\c1ccccc1`, the inhibition is reported as -13.2% (inactive). With `O=C(Cc1cc(=O)[nH][nH]1)N/N=C/C(Cl)=C/c1ccccc1` the inhibition was 52.8% (inactive). For `O=C(CCCN1C(=O)c2cccc3cccc(c23)C1=O)NCCN1CCOCC1`, the inhibition was 4.16% (inactive). With `O=C(CCc1nnc(CCCCc2ccccc2)o1)NCc1cccc(F)c1` the inhibition was -1.09% (inactive). For `CCC(C)Oc1cc(-c2ccnc(Nc3cccc(Cl)c3)n2)ccn1` (configuration not stated), the inhibition was 0.9% (inactive). `CC(=O)Nc1ccc(S(=O)(=O)NCc2csc(-c3cccnc3)n2)cc1` was tested, and the inhibition was 5.75% (inactive). With `Cc1ccc(-c2cc(C(=O)Nc3ccc(S(=O)(=O)Nc4ncccn4)cc3)c3ccccc3n2)cc1` the inhibition was 39.1% (inactive). For `CC(=O)NS(=O)(=O)c1ccc(NC(=O)c2cc(-c3cccs3)nc3ccccc23)cc1`, the inhibition was 16.1% (inactive). For `Cc1ccc(-c2cc(C(=O)Nc3ccc(S(=O)(=O)Nc4nc(C)cc(C)n4)cc3)c3ccccc3n2)cc1`, the inhibition was -0.85% (inactive). In the case of `CC(=O)NS(=O)(=O)c1ccc(NC(=O)c2cc(-c3ccc(C)c(C)c3)nc3ccccc23)cc1`, the inhibition is reported as -0.01% (inactive). For `COc1ccc2c(c1)nc(SCC(=O)c1ccc(Br)s1)n2C`, the inhibition was 43.5% (inactive). With `COc1ccc(C(O)P(=O)(O)CCc2ccccc2)cc1` (configuration not stated) the inhibition was 21.7% (inactive). In the case of `CCOC(=O)CCP(=O)(O)C(O)c1ccccc1` (configuration not stated), the inhibition is reported as 11.7% (inactive). In the case of `O=C1OC(c2ccccc2)=C/C1=C\N1CCOCC1`, the inhibition is reported as 8.13% (inactive). With `CC(C)[C@H](NC(=O)c1ccccc1)C(=O)OCC(=O)N1CCc2ccccc2C1` the inhibition was 10.5% (inactive). In the case of `COc1ccc(NC(=O)c2ccc(-n3cccn3)c([N+](=O)[O-])c2)cc1`, the inhibition is reported as 1.4% (inactive). With `O=C(CCCOc1ccccc1)n1nnc2ccccc21` the inhibition was -0.57% (inactive). In the case of `O=C(CCCOc1ccc(Cl)cc1Cl)n1nnc2ccccc21`, the inhibition is reported as 69.2% (inactive). For `CN1CCN(C(=O)/C=C/c2ccc3c(c2)OCO3)CC1`, the inhibition was 6.85% (inactive). With `COc1ccc(-n2c(=O)c3c4c(sc3n(CC(=O)NC3CCCC3)c2=O)CCCC4)c(OC)c1` the inhibition was 0% (inactive). `COc1cc(NC(=O)Cc2cccs2)c(C(=O)O)cc1OC` was tested, and the inhibition was 4.5% (inactive). In the case of `Cc1c(Cl)cccc1NC(CC(=O)c1ccccc1)C(=O)O` (configuration not stated), the inhibition is reported as 49.4% (inactive). `O=C(CC(Nc1ccccc1Cl)C(=O)O)c1ccccc1` (configuration not stated) was tested, and the inhibition was 19.8% (inactive). `O=C(CCCN1C(=O)c2ccccc2C1=O)Nc1nncs1` was tested, and the inhibition was 0.65% (inactive). In the case of `COc1cc(-c2csc(C)n2)ccc1O`, the inhibition is reported as -9.57% (inactive). In the case of `Oc1ccc(-c2nc(-c3ccc(O)c(O)c3)cs2)cc1`, the inhibition is reported as 25.6% (inactive). `Cc1cc(Cl)cc(Cl)c1OCCCCN(C)C` was tested, and the inhibition was 1.1% (inactive). In the case of `Cn1c(NC(=O)/C=C/c2ccccc2)cc(=O)n(C)c1=O`, the inhibition is reported as 9.82% (inactive). For `COc1ccc(/C=C/C(=O)Nc2cc(=O)n(C)c(=O)n2C)cc1`, the inhibition was 50.5% (inactive). In the case of `CCCCC(CC)CNC(=O)/C=C/c1ccc(F)cc1` (configuration not stated), the inhibition is reported as 9.03% (inactive). In the case of `COc1ccc(S(=O)(=O)Nc2ccc3c(c2)OCCO3)cc1Cl`, the inhibition is reported as -0.34% (inactive). In the case of `Cc1cc(SCC2=NNC(=O)C2)c(Cl)cc1Cl`, the inhibition is reported as 3.5% (inactive). `O=C1CC(CSc2ccc(Cl)cc2)=NN1` was tested, and the inhibition was 7.98% (inactive). `O=C(O)COc1ccc(Cl)cc1CO` was tested, and the inhibition was 20% (inactive). With `CCOC(=O)C1=C(C)N(C)C(C)=C(C(=O)OCC)C1c1ccc(C(=O)OC)cc1` the inhibition was 3.78% (inactive). With `CC(C)NC(=O)NC(=O)COc1c(F)c(F)cc(F)c1F` the inhibition was -8.9% (inactive). In the case of `CCNC(=S)Nc1ccc2cn[nH]c2c1`, the inhibition is reported as 14.6% (inactive). `CCc1ccc(NC(=S)Nc2ccc3cn[nH]c3c2)cc1` was tested, and the inhibition was 11.2% (inactive). `CC(c1ccon1)N(C)Cc1cn(C)nc1-c1cccc(Cl)c1` (configuration not stated) was tested, and the inhibition was -1.33% (inactive). With `CN(C)c1ccc(/C=C2\CCC/C(=C\c3ccccc3)C2=O)cc1` the inhibition was 5.08% (inactive). For `O=C1/C(=C/c2ccncc2)CCC/C1=C\c1ccncc1`, the inhibition was -3.28% (inactive).
